From PubChem
Mm-Cpn inhibitor – Inhibitors of TCP-1 ring complex (TRiC) of Methanococcus maripaludis (MmCpn): qHTS; AID 504842, 2011; purified Mm-Cpn ATPase, ADP Transcreener TR-FRET; Potency, µM (doses to about 76.9 µM), usual class: inhibitors; Chaperonin Mm-Cpn (Methanococcus maripaludis); actives 0.031% (n = 330,000); also: nearly all actives have a fitted effect of over 80% in size
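Eu-cryptate anti-ADP/ADP-d2 competition gives a ratio inversely related to ADP. Enzyme at 25 nM was pre-exposed to compound for 10 min, then given 10 uM ATP for 30 min, 37°C throughout.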
PLK1 PBD inh – qHTS for Inhibitors of PLK1-PDB (polo-like kinase 1 - polo-box domain): Primary Screen. Plk1 PBD binding of FITC phosphopeptide, fluorescence polarization. Potency, µM, usual class: inhibitors. actives 2.8% (n = 360,000); also: series mostly up to about 57 µM; nearly all actives have a fitted effect of over 65% in size
G9a block – qHTS Assay for Inhibitors of Histone Lysine Methyltransferase G9a. G9a H3K9 monomethylation, AlphaScreen, 2 h. Potency, µM (series often up to 102 µM), hits mostly inhibitors. actives 8.8% (n = 350,000). AID 504332, 2011; also: nearly all actives have a fitted effect of over 75% in size
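AlphaScreen read-out: biotin-H3K9 peptide (500 nM) methylation by 20 nM enzyme with 20 uM SAM, 2 h at room temperature after 15 min compound preincubation; anti-monomethyl H3K9 antibody plus donor/acceptor beads, 10 min dark.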
CCT modulator – High-Throughput Screening for Modulators of Cytosolic Chaperonin Activity; actives 0.3% (n = 360,000); purified chaperonin ATPase assay, HTRF ADP detection, 30 min; activity change, % (concentration not given with the values), hits read low; AID 651819, 2012; in the data active = activity change below about -30%
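Nucleotide hydrolysis assay: TRiC at 20–40 nM final (set by batch activity) with 10 uM ATP, 30 min at 37 °C, in presence of 76 uM compound. Detection by competitive ADP HTRF, 30 min ambient.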
Sfp PPTase inh – qHTS Assay for Inhibitors of Bacillus subtilis Sfp phosphopantetheinyl transferase (PPTase); AID 1490, 2009; actives 3.5% (n = 310,000); 4'-phosphopantetheinyl transferase ffp (Bacillus subtilis), Q9F4F7; Biochemical Sfp PPTase activity, qHTS; Potency, µM, actives largely listed as inhibitors;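 also: the enzyme is Sfp with the accession as filed and its product quenches rhodamine fluorescence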
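Fluorescence-quenching assay: 15 nM Sfp-PPTase preincubated 15 min at room temperature with compound, then 5 uM rhodamine-CoA and 12.5 uM BHQ-2-labelled YbbR peptide added. Fluorescence (ex 525/em 598 nm) read at start and after 30 min; difference gives rate.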
VDR inh – Inhibitors of the vitamin D receptor (VDR): qHTS. Vitamin D3 receptor (Homo sapiens), P11473. VDR-SRC2-3 peptide fluorescence polarization, 2 h. Potency, µM, most hits filed as inhibitors. actives 0.93% (n = 400,000)
Target sequence (P11473 whole entry, looked up): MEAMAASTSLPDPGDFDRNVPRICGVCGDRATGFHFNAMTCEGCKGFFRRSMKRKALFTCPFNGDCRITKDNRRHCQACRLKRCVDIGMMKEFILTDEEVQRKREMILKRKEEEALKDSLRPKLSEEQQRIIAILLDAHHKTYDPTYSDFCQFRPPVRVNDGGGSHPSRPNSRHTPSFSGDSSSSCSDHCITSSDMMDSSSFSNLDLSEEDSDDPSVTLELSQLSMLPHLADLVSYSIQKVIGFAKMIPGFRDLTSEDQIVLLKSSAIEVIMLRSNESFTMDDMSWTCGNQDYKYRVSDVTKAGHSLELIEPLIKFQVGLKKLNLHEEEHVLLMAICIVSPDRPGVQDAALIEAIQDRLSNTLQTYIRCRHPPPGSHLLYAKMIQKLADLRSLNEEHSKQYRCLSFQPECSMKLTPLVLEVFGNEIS
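After 23 nl compound addition and a short centrifugation, plates sat for 2 hours at ambient temperature; polarization of fluorescence then indicated loss of VDR binding to peptide SRC2-3.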
Hits are given with their value; - = inactive; ? = inconclusive; . = no result shown; [ ] = another dose, or the depositor's remark. In the library only some 10% were active in any assay of this set; here they are far more common. Unless noted, calls follow the shape of the dose curve; as a rule, active = well fitted curve in the direction sought with a large enough effect; inconclusive = small, poorly fitted or top-dose-only effect, or another doubt; inactive = no such curve, though single readings can be large; an effect the other way counts as inactive or inconclusive.

SMILES | Mm-Cpn inhibitor | PLK1 PBD inh | G9a block | CCT modulator | Sfp PPTase inh | VDR inh
Cc1cccc2c1NC1(CCCC1)CC2C (configuration not stated) | - | - | 50.1µM | - | - | -
CCCCC1(C)OC(=O)C(=Cc2ccc(N(C)C)cc2)C(=O)O1 (configuration not stated) | - | ? | -[12.7 µM] | - | - | ?
COC(=O)c1nn(-c2ccc(OC)cc2)c(=O)c2c(N)sc(C)c12 | - | 24µM | 10µM | - | 35µM | ?
CCN(Cc1ccccc1)S(=O)(=O)c1ccc(C(=O)Nc2nnc(C)o2)cc1 | - | - | - | - | - | -
CC1=C(C(=O)Nc2cccnc2)C(c2ccccc2)n2nc(SCc3ccccc3)nc2N1 (configuration not stated) | . | . | - | . | . | -
CSc1nsc(SC)c1C(N)=O | - | - | - | - | - | -
COc1ccc(CC(=O)N2CCOCC2)cc1 | - | ? | ? | - | - | -
COc1cccc2c1C(=O)c1c(O)c3c(c(O)c1C2=O)CC(O)(C(=O)CO)CC3OC1CC(N(C)C)C(O)C(C)O1 (configuration not stated) | . | ? | . | - | . | -
CC(=O)OCCn1c2nc(=O)[nH]c(=O)c-2nc2cc(C)c(C)cc21 | - | 0.844µM | - | - | - | -
COC(=O)C(NNc1ccccc1)(NC(=O)c1ccccc1F)C(F)(F)F (configuration not stated) | - | - | -[12.7 µM] | - | - | -
CCC(/C=C1\Sc2ccc(OC)cc2N1CC)=C\c1sc2ccc(OC)cc2[n+]1CCCS(=O)(=O)[O-] | - | ? | 20µM | - | 50.1µM | ?
O=C(Oc1ccccc1C(=O)N1CCOCC1)c1ccc(Br)cc1 | - | - | - | - | - | -
COc1ccc(-c2nc3n(n2)C(=O)CC(c2ccco2)S3)cc1 (configuration not stated) | - | - | 2.24µM | - | ? | -
COC(=O)[C@@]1(Cc2ccc(OC)cc2)[C@H]2c3cc(C(=O)N4CCCC4)n(CCSCCO)c3C[C@H]2CN1C(=O)c1ccccc1 | - | - | 35µM | - | - | -
CCC(=O)Oc1ccc(C/C(=N\O)c2ccc(O)cc2O)o1 | - | ? | 12.6µM | - | - | -
COC(=O)c1ccccc1CSc1nsc(C)c1C#N | - | 13µM | 16µM | - | 50µM | -
O=[N+]([O-])c1cccc(-c2ccc(CN3CCCCC3)o2)c1 | - | - | . | - | - | -
CCOC(=O)c1cnc(SSc2ncc(C(=O)OCC)c(N)n2)nc1N | - | 1.1µM | -[0.501 µM] | - | 7.9µM | ?
CCc1ccc(/C=C/C(=O)c2cc(Br)ccc(=O)c2O)cc1 | - | 21µM | ? | - | 14µM | 20µM
O=C(CNc1ccc(F)cc1)N/N=C/c1c(O)ccc2ccccc12 | - | - | - | - | - | -
O=C(CN1C(=O)COc2ccc(S(=O)(=O)N3CCCC3)cc21)N1CCN(c2cccc(C(F)(F)F)c2)CC1 | . | . | - | . | . | -
CCN(CC)S(=O)(=O)c1ccc(N2CCOCC2)c(NC(=S)NC(=O)c2ccco2)c1 | - | 24µM | 28µM | - | 20µM | ?
Cc1ccc(NC(=O)N(Cc2c[nH]c3ccccc23)C2CCCCCC2)cc1C | . | . | - | . | . | -
CCNc1ncc2nc(C)c(=O)n(CCOC)c2n1 | . | . | -[0.501 µM] | . | - | -
CC(=O)CSc1nsc(SCC(C)=O)c1C#N | - | ? | 8.9µM | - | - | -
CCOC(=O)c1ccc(NC(=O)c2cc3ccccc3o2)cc1 | - | - | - | - | 79.4µM | -
CCOCCCNC(=O)NC(CCC(C)C)c1c(-n2cccc2)sc2c1CCN(C)C2 (configuration not stated) | . | . | - | . | . | -
C#CCOCCOCCOCCNc1nc(N2CCN(C(=O)[C@H](CCCCN)n3cc(CC(C)O)nn3)CC2)nc(N2CCN(C(=O)[C@H](Cc3ccc(O)cc3)n3cc(CCO)nn3)CC2)n1 (some centres not stated) | . | - | . | - | . | -
CC1Cc2nc(SCC(=O)N3CCN(c4ccccc4)CC3)n(CCc3ccccc3)c(=O)c2S1 (configuration not stated) | - | - | ? | - | 45µM | -
CCN(CC)C(=O)c1sc(NC(=O)c2ccoc2C)c(C(=O)OC)c1C | - | 21µM | 13µM | - | 32µM | ?
